The text below walks through data of PubChem BioAssay (NCATS).

Each structure is given as a SMILES string. Several values for one entry are separate records, joined by “and”; a condition that tells them apart may be missing. Equal entries are not always repeated. Inconclusive results are not listed. Activity calls are given as the source filed them. Unless noted, calls come from the whole dose curve; as a rule, active = well fitted curve in the direction sought with a large enough effect; inconclusive = small, poorly fitted or top-dose-only effect, or another doubt; inactive = no such curve, though single readings can be large; an effect the other way counts as inactive or inconclusive.

Assay [1] deals with Zika virus NS2B-NS3 protease. Put plainly: Primary screen GU AMC qHTS for Zika virus inhibitors (AID 1347154).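 For activity change, negative = inhibition: 0% = no-inhibitor control and -100% = no-enzyme control.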 Note: nearly all actives have a fitted effect of over 70% in size. The method in brief: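 Unlinked Zika NS2B hydrophilic domain/NS3 protease domain noncovalent complex (25 nM final) in 10 mM Tris-HCl pH 8.0, 0.01% Tween 20, with AMC peptide substrate. Fluorescence (ex 340, em 450 nm) change over 15 min, room temperature; percent inhibition fitted to 4-parameter Hill equation.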
Background: Quantitative high-throughput screening tests each substance at several concentrations.

In assay [2] the target is Calcium and integrin-binding protein 1 (Homo sapiens) (UniProt Q99828). Put plainly: Primary qHTS for Identification of Calcium Integrin Binding Protein 1 (CIB1) Competitor (AID 1508620). The method in brief:
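Fluorescence polarization competition: CIB1-GST (1 uM final) preincubated with compound 15 min at room temperature, then FITC-labeled alphaIIb peptide (100 nM final) added for another 15 min. Polarization read at Ex 480/Em 540.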

The nature of assay [3]: NCATS anti-infectives library activity on HEK293 viability as a counter-qHTS vs the C. elegans viability qHTS (AID 1745854).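 Note: HEK293 cells exposed to compounds for 24 hr before the viability read.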 The method in brief:
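HEK293 cells (1,500/well) exposed 24 hr at 37C to 1:5 titrations, up to 41.7 uM final; counter-screen to a C. elegans viability qHTS. Viability by CellTiter-Glo luminescence after 10 min at room temperature; digitonin as control.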

In assay [4] the target is Glutathione peroxidase 1 (Homo sapiens) (UniProt P07203). Put plainly: Primary qHTS Assay for Inhibitors of Recombinant Selenoprotein Glutathione Peroxidase 1 (GPX1) (AID 1845191). Note: nearly all actives have a fitted effect of over 65% in size. The method in brief: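 Recombinant GPX1 (10 nM final) was preincubated with compound for 30 min at room temperature, then reacted with 1 mM GSH, 0.5 mM CHP, 0.5 mM NADPH and 100 nM glutathione reductase; NADPH fluorescence (340/450 nm) was read at 0 and 15 min.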
Sequence of Glutathione peroxidase 1 (Homo sapiens) (P07203 whole entry, looked up): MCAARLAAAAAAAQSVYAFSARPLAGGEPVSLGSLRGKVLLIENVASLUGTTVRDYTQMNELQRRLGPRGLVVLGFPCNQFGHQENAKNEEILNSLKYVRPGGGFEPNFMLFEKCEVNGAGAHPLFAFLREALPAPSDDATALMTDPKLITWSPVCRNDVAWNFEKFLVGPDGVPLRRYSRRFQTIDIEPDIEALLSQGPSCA

Assay [5] has as its target Phospholipid hydroperoxide glutathione peroxidase GPX4 (Homo sapiens) (UniProt P36969). Put plainly: Primary qHTS Assay for Inhibitors of Recombinant Selenoprotein Glutathione Peroxidase 4 (GPX4) (AID 1845192). Note: nearly all actives have a fitted effect of over 65% in size. The settings on record: outcome: dose series up to 50 µM unless noted. Summed up: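 GR-coupled readout: 100 nM GR, 1 mM GSH, 0.5 mM NADPH; NADPH fluorescence (ex 340/em 450 nm) read at t=0 and after 15 min RT. GPX4 200 nM, preincubated 30 min with compound; substrate 0.5 mM CHP.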

A short description of assay [6]: AP1 Signaling Pathway (AID 357; active = well fitted curve in either direction with a large enough effect, not every such curve was filed as active; note: % is set by controls: 0 for no effect and ±100 for the full control effect). To be noted: ME-180 AP-1-bla reporter, EGF-induced, beta-lactamase ratio, 5 h. Summed up: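 AP-1-bla ME-180 cells with beta-lactamase reporter under AP-1 response element, stimulated with EC50 EGF; compounds titrated, 5 hours at 37 degrees Celsius. CCF4 read at 460/530 nm ratio; positive and negative modulators judged by AC50.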
Assay [7] in a line: NFAT Signaling Pathway (AID 444; active = well fitted curve in either direction with a large enough effect, not every such curve was filed as active;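 note: carbachol stimulus at about its EC50 of 1 µM final; % is set by controls: 0 for no effect and ±100 for the full control effect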). The settings on record: Jurkat NFAT-bla M1, carbachol, beta-lactamase ratio, 5 h. The method in brief: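 Jurkat cells carrying an NFAT-driven β-lactamase reporter and co-transfected muscarinic M1 receptor were treated with compound plus carbachol (1 uM final, an EC50 level) for 5 h at 37 °C. CCF4 loading followed for 1 h at RT; 460/530 nm ratio gave %activity.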

Assay [8] in a line: Stat Signaling Pathway (AID 446; active = well fitted curve in either direction with a large enough effect, not every such curve was filed as active;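 note: ME-180 cervical cancer cells given 40 pM IL-6 alongside compound; SIE-controlled beta-lactamase reporter measured as 460/530 nm FRET emission ratio; % is set by controls: 0 for no effect and ±100 for the full control effect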). The settings on record: ME-180 (cervical carcinoma) SIE beta-lactamase reporter, IL-6 stimulated, 5 h. Summed up:
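ME-180 cells carrying a SIE-driven beta-lactamase reporter are stimulated with 40 pM IL-6 for 5 h at 37C in the presence of compound. The 460/530 nm FRET substrate ratio is read after 2.5 h at RT. Data are normalised to 300 pM IL-6 and to 125 nM JAK inhibitor controls.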

Assay [9] addresses Glucocorticoid receptor (Homo sapiens) (UniProt P04150). Put plainly: GR-GFP Redistribution (AID 450;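 active = compounds whose dose series gives a full or clear partial fitted curve of increased nuclear translocation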; note: potency is the fitted concentration of half-maximal effect). The settings on record: U2OS GR-GFP nuclear translocation, laser cytometry, 2 h.
The target is the same in assay [10]. The experiment in a line: GR-EFC Redistribution (AID 451; calls by dose curve; note: potency is the fitted concentration of half-maximal effect). The settings on record: CHO-K1 GR-EFC translocation, beta-gal luminescence, 2 h. Summed up: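 CHO-K1 cells stably expressing nuclear-localized β-gal enzyme acceptor and GR fused C-terminally to the enzyme donor fragment; ligand-driven nuclear translocation restores β-gal by complementation. Compounds titrated up to 46 uM final, 2 h at 37 °C; luminescence read.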

Assay [11] deals with 3',5'-cyclic-AMP phosphodiesterase 4B (Homo sapiens) (UniProt Q07343). The experiment in a line: qHTS Assay for Inhibitors of PDE-IV (AID 607; active = well fitted activation curve with a large enough effect in the main read-out, with a control signal flat, not every such curve was filed as active; note: % of control where 0% means no effect). The method in brief: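 HEK293 ACTOne cells with CNG channel (1000/well), endogenous PDE4; membrane potential dye, compounds up to 22.9 uM final. Fluorescence Ex 535/Em 590; RO 20-1724 (100 uM final) as reference.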
Sequence of 3',5'-cyclic-AMP phosphodiesterase 4B (Homo sapiens) (Q07343 whole entry, looked up): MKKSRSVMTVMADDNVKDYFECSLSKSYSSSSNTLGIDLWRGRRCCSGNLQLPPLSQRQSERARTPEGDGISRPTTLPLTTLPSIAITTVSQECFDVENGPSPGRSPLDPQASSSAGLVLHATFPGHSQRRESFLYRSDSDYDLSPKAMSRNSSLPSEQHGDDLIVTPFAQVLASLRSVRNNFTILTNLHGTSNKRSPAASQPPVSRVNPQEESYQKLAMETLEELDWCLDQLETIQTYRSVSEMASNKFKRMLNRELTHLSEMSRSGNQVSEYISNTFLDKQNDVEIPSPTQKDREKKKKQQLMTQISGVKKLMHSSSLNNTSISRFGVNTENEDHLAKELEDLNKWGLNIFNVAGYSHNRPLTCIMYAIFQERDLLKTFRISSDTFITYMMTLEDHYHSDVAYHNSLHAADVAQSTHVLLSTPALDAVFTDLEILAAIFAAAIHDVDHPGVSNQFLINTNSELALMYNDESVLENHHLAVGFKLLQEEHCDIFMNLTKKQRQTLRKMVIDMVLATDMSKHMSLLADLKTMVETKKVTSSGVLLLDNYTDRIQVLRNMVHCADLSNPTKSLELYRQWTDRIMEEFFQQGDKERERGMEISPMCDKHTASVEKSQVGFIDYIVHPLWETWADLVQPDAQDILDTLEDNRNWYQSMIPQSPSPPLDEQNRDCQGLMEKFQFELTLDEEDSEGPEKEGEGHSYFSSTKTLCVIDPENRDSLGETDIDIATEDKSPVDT
A short description of assay [12]: qHTS Assay for Identification of Small Molecule Agonists for Thrombopoietin (TPO) Signaling Pathway (AID 917). Note: % is set by controls: 0 for no effect and ±100 for the full control effect. The method in brief:
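Luminescence from a Glycoprotein IIb promoter–driven luciferase reporter served as read-out in murine Ba/F3 cells carrying the human TPO receptor. Cells, deprived of IL-3 overnight, received compounds with 26 pM TPO and were incubated 24 hrs at 37 C.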

Assay [13] concerns the target Muscarinic acetylcholine receptor M1 (Rattus norvegicus) (UniProt P08482). The experiment in a line: qHTS Assay for Antagonists of Acetylcholine Muscarinic M1 Receptor: Kinetic Measurement of Intracellular Calcium Response (AID 943). Note: nearly all actives have a fitted effect of over 75% in size. The method in brief: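 CHO cells expressing rat M1 receptor, Fluo-4 loaded, preincubated 10 min with compound, then stimulated with EC80 carbachol (100 nM final). Kinetic calcium fluorescence over 4 min; response taken as peak over basal signal.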

For assay [14] the target is unchanged. The experiment in a line: qHTS Assay for Antagonists of Acetylcholine Muscarinic M1 Receptor: Measurement of IP-One Response (AID 944). Note: nearly all actives have a fitted effect of over 75% in size. Summed up: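 CHO cells stably expressing rat M1, pretreated 10 min with compound, then stimulated 30 min with carbachol at EC80 (200 nM) in LiCl-containing buffer pH 7.4; IP1 accumulation read by HTRF competition (665/620 nm).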

The target of assay [15] is Pyruvate kinase (Leishmania mexicana) (UniProt Q27686). Put plainly: qHTS Validation Assay for Inhibitors of Leishmania Mexicana Pyruvate Kinase (AID 945).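 Note: 0% = DMSO only neutral control wells.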 The method in brief:
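Purified LmPYK (E451W mutant, 0.2 nM) was incubated 1 h at room temperature with 0.5 mM PEP and 0.1 mM ADP in 50 mM imidazole pH 7.2, 50 mM KCl, 7 mM MgCl2; ATP formed was read by PKLight luminescence, normalized to DMSO wells.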

Assay [16] concerns the target Pyruvate kinase PKM (Homo sapiens) (UniProt P14618). The experiment in a line: qHTS Assay for Activators of Human Muscle Pyruvate Kinase (AID 954; active = well fitted curve in the direction sought with a large enough effect, not every such curve was filed as active;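 note: 0% = uninhibited enzyme and -100% = no enzyme or full thiadiazolimine inhibition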). Summed up: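 Purified human PKM2 (0.1 nM) with 0.5 mM PEP (Km) and 0.1 mM ADP in 50 mM imidazole pH 7.2, KCl, MgCl2, 1 h at room temperature; ATP formed read by coupled luciferase luminescence. Normalized to no-enzyme/110 uM thiadiazolimine inhibition; 0.3 nM enzyme column for activation.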

For assay [17], the target named is Alpha-galactosidase A (Homo sapiens) (UniProt P06280). Put plainly: Counterscreen for Glucocerebrosidase Inhibitors: qHTS Assay for Human alpha-Galactosidase at pH 4.5 (AID 992). Note: 0% is about no effect. Summed up: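 Human enzyme (2 nM) with 80 uM 4-methylumbelliferyl alpha-D-galactopyranoside in 50 mM citric acid, 0.005% Tween-20, pH 4.5, 20 min at room temperature. Compounds 0.7 nM–77 uM; fluorescence Ex 365/Em 440 after pH 10 stop; AC50 from Hill fits.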
Sequence of Alpha-galactosidase A (Homo sapiens) (P06280 whole entry, looked up): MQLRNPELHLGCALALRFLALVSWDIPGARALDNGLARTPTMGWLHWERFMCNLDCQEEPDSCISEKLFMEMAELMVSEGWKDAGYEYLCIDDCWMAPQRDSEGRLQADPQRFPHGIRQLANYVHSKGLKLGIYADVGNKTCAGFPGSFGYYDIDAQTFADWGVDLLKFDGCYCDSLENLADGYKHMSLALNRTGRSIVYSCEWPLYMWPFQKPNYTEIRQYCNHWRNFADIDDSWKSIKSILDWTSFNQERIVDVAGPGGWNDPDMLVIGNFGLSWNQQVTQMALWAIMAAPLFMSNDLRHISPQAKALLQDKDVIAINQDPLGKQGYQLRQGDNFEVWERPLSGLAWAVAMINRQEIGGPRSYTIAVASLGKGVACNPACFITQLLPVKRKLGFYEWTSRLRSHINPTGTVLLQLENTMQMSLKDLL

Assay [18] concerns the target alpha-glucosidase (Oryza sativa, rice) (UniProt Q653V4). The experiment in a line: Counterscreen for Glucocerebrosidase Inhibitors: qHTS Assay for Rice alpha-Glucosidase at pH 5.0 (AID 997).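 Note: 0% = full activity with enzyme and -100% = basal without enzyme.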 The method in brief: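 Rice alpha-glucosidase (4 nM final) with 400 uM 4-methylumbelliferyl-alpha-D-glucopyranoside in citrate buffer pH 5.0, 20 min at room temperature, stopped at pH 10; fluorescence 365/440 nm, compounds 0.7 nM–77 uM, AC50 from Hill fits.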
Background: Counterscreens check selectivity or assay interference.

A short description of assay [19]: qHTS Assay for Lipid Storage Modulators (AID 1519; calls by dose curve). To be noted: Drosophila S3 cells, BODIPY lipid droplet/cell ratio, laser cytometry, cells loaded with oleic acid. The method in brief:
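Cells seeded at 5,000 per well were treated with compounds over a concentration series and loaded with oleic acid (400 uM, as added). Lipid droplet fluorescence (488 nm excitation, 500-530 nm channel) was read by laser-scanning cytometry and normalized to 20 uM Triacsin C.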

The target of assay [20] is Ubiquitin carboxyl-terminal hydrolase 1 (Homo sapiens) (UniProt O94782). Put plainly: Inhibitors of USP1/UAF1: Pilot qHTS (AID 504865).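 Note: rhodamine fluorescence freed from ubiquitin-rhodamine substrate followed over time; top concentration of the series differs between compounds; % is set by controls: 0 for no effect and ±100 for the full control effect; nearly all actives have a fitted effect of over 35% in size.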 The method in brief:
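In 50mM HEPES pH 7.8 containing 0.5mM EDTA, 1mM TCEP, 0.1 mg/ml BSA and 0.01% Tween-20, 1nM USP1/UAF1 is exposed to compound for 15 min, then Ub-Rho (150nM final) is added and fluorescence is read over time.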

Assay [21] addresses DNA dC->dU-editing enzyme APOBEC-3G (Homo sapiens) (UniProt Q9HC16). Put plainly: qHTS for inhibitors of Vif-A3G interactions: Validation (AID 588379). Note: 0% is about no effect. The method in brief:
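HeLa cells stably expressing Vif and A3G-eYFP, 700 cells/well, incubated overnight at 37 deg C, then exposed to compound overnight at 37 deg C. Inhibition of Vif-mediated degradation read as increased yellow fluorescence (Ex 488/Em 500-530) by laser-scanning cytometry.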

The nature of assay [22]: Counterscreen qHTS for small molecule stabilizers of the endoplasmic reticulum resident proteome: GLuc-NoTag assay (AID 1508627).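 Note: SH-SY5Y cells given compound then 100 nM thapsigargin to empty ER calcium; 0% = thapsigargin alone and -100% = DMSO vehicle control.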 The method in brief:
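SH-SY5Y cells stably expressing constitutively secreted GLuc (no SERCaMP tag) were pre-incubated 5 h, treated with compound for 19 h, then 100 nM thapsigargin for 4 h at 37C; medium GLuc read by coelenterazine luminescence.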

Sequence of Glucocorticoid receptor (Homo sapiens) (P04150 whole entry, looked up, the tested form may be a part): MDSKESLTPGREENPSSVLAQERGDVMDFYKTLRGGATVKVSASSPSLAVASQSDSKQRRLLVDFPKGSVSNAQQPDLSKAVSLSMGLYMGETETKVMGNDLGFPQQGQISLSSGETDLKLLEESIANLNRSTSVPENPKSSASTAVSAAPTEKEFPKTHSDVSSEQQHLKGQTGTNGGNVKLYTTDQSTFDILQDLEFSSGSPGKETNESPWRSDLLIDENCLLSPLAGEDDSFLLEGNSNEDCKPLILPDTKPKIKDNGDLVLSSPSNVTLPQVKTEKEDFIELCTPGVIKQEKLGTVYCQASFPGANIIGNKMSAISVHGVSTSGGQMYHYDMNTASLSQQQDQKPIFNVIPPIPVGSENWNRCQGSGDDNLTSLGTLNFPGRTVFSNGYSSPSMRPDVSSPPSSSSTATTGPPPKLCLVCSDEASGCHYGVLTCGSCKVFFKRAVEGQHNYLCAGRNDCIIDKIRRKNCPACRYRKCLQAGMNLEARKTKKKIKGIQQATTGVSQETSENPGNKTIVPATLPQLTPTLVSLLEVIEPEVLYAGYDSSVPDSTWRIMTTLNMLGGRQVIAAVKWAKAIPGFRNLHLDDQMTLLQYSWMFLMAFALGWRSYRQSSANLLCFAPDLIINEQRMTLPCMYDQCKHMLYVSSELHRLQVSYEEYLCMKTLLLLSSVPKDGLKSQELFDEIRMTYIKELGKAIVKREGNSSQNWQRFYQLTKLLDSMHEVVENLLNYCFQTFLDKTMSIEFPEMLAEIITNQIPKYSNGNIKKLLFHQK
Sequence of Muscarinic acetylcholine receptor M1 (Rattus norvegicus) (P08482 whole entry, looked up): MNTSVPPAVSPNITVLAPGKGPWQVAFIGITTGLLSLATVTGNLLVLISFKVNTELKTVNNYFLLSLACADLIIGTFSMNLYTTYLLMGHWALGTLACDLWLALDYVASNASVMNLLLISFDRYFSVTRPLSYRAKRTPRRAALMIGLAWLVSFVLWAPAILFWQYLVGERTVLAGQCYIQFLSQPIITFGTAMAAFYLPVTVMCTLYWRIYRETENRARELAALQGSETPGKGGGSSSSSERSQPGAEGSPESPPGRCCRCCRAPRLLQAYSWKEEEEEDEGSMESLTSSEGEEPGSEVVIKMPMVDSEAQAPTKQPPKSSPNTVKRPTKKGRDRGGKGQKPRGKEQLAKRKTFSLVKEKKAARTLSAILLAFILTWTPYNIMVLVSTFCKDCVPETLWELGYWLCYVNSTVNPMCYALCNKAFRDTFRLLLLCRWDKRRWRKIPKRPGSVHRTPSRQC
Sequence of Ubiquitin carboxyl-terminal hydrolase 1 (Homo sapiens) (O94782 whole entry, looked up): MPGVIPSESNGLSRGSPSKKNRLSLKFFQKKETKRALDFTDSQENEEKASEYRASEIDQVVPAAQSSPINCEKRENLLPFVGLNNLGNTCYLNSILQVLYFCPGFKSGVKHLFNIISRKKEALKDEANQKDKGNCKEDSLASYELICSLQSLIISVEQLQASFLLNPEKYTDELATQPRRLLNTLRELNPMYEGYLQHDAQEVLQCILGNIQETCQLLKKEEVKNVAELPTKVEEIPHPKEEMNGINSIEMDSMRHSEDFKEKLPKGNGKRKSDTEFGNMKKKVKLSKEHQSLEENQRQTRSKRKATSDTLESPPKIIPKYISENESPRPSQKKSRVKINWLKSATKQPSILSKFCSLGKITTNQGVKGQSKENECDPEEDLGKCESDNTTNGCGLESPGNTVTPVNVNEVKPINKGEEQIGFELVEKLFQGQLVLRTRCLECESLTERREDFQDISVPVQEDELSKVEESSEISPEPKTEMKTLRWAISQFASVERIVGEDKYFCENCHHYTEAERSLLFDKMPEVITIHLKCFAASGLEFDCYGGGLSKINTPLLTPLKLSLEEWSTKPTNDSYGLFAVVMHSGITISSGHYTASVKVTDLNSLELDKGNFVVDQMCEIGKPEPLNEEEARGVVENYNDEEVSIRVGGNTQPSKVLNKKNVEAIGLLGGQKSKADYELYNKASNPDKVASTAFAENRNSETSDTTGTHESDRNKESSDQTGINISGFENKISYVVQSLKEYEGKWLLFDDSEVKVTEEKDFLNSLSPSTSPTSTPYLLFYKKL
Sequence of Phospholipid hydroperoxide glutathione peroxidase GPX4 (Homo sapiens) (P36969 whole entry, looked up): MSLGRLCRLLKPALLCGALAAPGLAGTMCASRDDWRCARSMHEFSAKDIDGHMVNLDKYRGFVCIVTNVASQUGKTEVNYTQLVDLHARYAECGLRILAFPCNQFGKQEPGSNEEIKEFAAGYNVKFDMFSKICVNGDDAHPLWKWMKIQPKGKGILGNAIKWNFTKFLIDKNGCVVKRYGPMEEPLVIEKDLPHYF
Sequence of Pyruvate kinase (Leishmania mexicana) (Q27686 2-499 E452W): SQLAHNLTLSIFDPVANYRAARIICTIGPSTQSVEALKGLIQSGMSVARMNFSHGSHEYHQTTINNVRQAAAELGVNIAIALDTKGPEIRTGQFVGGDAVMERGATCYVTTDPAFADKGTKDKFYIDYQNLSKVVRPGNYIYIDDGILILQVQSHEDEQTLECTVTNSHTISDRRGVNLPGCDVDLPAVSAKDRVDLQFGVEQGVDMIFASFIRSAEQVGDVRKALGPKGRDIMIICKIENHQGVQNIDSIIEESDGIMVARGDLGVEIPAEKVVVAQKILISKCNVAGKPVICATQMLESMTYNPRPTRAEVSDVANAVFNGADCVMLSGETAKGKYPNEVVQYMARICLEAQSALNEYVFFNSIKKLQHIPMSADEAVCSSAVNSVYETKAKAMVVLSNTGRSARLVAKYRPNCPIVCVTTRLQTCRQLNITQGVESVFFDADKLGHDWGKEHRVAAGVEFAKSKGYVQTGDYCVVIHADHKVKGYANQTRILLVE
Sequence of Calcium and integrin-binding protein 1 (Homo sapiens) (Q99828 whole entry, looked up): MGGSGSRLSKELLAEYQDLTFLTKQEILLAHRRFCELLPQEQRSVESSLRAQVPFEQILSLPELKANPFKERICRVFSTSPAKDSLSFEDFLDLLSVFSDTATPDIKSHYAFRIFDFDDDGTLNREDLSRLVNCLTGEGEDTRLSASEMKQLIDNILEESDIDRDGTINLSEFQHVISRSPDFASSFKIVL
Sequence of DNA dC->dU-editing enzyme APOBEC-3G (Homo sapiens) (Q9HC16 whole entry, looked up): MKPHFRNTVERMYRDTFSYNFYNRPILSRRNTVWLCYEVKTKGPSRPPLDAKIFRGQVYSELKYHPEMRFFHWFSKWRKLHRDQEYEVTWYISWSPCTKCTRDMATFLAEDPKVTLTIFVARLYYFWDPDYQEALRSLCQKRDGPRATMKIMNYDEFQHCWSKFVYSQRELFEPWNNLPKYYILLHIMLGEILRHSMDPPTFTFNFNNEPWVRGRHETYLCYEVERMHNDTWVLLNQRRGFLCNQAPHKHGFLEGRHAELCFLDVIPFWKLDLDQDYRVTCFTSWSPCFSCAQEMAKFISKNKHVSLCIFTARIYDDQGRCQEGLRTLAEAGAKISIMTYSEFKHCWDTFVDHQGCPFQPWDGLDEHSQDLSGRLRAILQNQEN

Regarding `CN(C)/C(N)=N/C(=N)N`, the molecule was classed as inactive in assay [1], in assay [2] and in [3]. Moreover, in assay [4], the Potency result is “inactive”. Besides, the outcome in [5] is “inactive [setting not given]”.

Turning to `O=C1N=C(O)CN1/N=C\c1ccc(-c2ccc([N+](=O)[O-])cc2)o1`, the activity change, negative = inhibition is -13.8% (inactive) in assay [6] (at 17.2 µM (top of the series)); -14.1% (inactive) in assay [6] (at 38 µM (top of the series)); 4.77% (inactive) in assay [7] (at 17.2 µM (top of the series)); -3.36% (inactive) in assay [7] (at 38 µM (top of the series)); 3.41% (inactive) in assay [19] (at 25.7 µM (top of the series)). Besides, the values for the activity, negative = inhibition in assay [8] (at 17.2 µM (top of the series)) and in assay [8] (at 38 µM (top of the series)) were 9.37% (inactive) and -4.41% (inactive), respectively. The Potency in [9] is > 46 µM (inactive) and > 20.6 µM (inactive); in [10] it was > 46 µM (inactive) and > 20.6 µM (inactive). The Potency entry in [11], in assay [12], in assay [13], in assay [14], in [15] and in assay [20] was “inactive” throughout. For the same molecule, the Potency result in assay [21], in assay [1] and in assay [22] was “inactive” in each case. In addition, the outcome in assay [16], in assay [17] and in assay [18] was inactive. For the same molecule, the max response in [19] (measured here: cell count channel max response) was 3.82%; in [19] (measured here: lipid channel max response) it was 7.61%.
